Source: PubChem
Sampled rows, rich in hits. Any-hit rate of the full collection: about 10%.
PTEN del growth = growth suppressors of cells with PTEN tumor suppressor deletion | viability, % at 10 µM | HCT116 PTEN-null viability, CellTiter-Glo, 60 h; stronger effect = lower value | hit rate 1.2% among 140,000 | AID 827;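 active = viability at or below a set limit, 4 SD under the median of all tested compounds, cut at about 3.7% in these data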;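 also: PTEN knockout HCT116 line with beta catenin targeted HCT116 as companion control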
L major viab = reduces viability of Leishmania major promastigotes; AID 1063; hit rate 9% among 200,000; resazurin fluorescence viability; inhibition, % at 10 µM; in the data active = inhibition above about 50%;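 also: promastigotes grown with compound for 44 hours at 28 °C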
p97 ATPase inh = inhibitors of human p97 ATPase. P55072. recombinant p97 ATPase, Kinase-Glo ATP luminescence, 3 h. inhibition, % at 8 µM. hit rate 0.42% among 220,000. AID 1481; in the data active = inhibition above about 15%;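 also: 0% = DMSO vehicle and 100% = wells lacking enzyme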
Target sequence (P55072 whole entry, looked up): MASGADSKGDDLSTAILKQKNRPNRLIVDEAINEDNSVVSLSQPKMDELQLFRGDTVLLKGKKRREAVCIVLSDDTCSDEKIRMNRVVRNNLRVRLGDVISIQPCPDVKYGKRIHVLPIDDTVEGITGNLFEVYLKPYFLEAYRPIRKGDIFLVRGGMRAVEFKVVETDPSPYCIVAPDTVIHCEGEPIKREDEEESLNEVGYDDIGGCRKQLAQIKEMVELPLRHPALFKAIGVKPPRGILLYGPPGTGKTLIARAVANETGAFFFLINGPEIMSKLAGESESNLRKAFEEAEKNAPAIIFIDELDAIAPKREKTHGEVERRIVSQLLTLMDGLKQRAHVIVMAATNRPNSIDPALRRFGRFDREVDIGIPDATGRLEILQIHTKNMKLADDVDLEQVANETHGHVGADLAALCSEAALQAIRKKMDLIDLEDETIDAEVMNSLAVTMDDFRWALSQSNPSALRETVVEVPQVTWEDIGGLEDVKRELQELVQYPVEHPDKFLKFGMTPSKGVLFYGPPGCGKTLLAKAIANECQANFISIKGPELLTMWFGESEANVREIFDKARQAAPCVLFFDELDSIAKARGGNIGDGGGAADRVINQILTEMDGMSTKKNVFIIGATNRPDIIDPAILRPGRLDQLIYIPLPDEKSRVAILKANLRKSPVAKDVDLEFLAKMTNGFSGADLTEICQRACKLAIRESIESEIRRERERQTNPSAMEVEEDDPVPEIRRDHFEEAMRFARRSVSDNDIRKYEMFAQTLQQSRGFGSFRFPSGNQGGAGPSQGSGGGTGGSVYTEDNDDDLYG
HCT116 bCat-KO = beta-catenin-lacking colon tumor cell growth suppression; AID 818; hit rate 1.5% among 140,000; viability, % at 10 µM; HCT116 beta-catenin knockout viability, CellTiter-Glo, 60 h; stronger effect = lower value;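 active = viability at or under a set limit, the compound median less 4 SD, cut at about 6% in these data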;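 also: 0% = Hyamine 1622 control at 20 µM and 100% = untreated cell control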
INS promoter inh = TRM-6 insulin promoter activity inhibition; TRM-6 cells (human fetal islet line), insulin promoter-eGFP reporter, imaging; reporter expression induced with tamoxifen; hit rate 0.9% among 130,000; AID 1273; inhibition, % at 2 µM;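 active = inhibition above the mean plus 3 SD, with well images judged a real hit on visual review, cut at about 60% in these data, passing the limit was not always enough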
ROMK primary = modulators of human ROMK potassium channel. AID 1918. hit rate 2% among 130,000. P48048. B-score at 10 µM. Tet-inducible ROMK, thallium flux fluorescence; actives lie on both sides;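 active = signal ratio slope over the read window, or its plate-corrected B-score, at least 3 SD from the plate mean, either direction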;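 also: B-score of the F/F0 ratio slope over 7 to 12 s after thallium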
* marks the source's active call; other numbers are inactive results; . = not tested or not shown.

SMILES	PTEN del growth	L major viab	p97 ATPase inh	HCT116 bCat-KO	INS promoter inh	ROMK primary
Cc1nn(-c2ccccc2)c(C)c1N	.	14	5	.	75*	0.24
O=C(CSc1nc(-c2cccs2)cc(C(F)(F)F)n1)Nc1cc(OCC(F)(F)F)cc([N+](=O)[O-])c1	9	10	1	2.1*	33	-0.17
COc1cc(NC(=O)c2cccs2)c(C(=O)OCC(=O)c2cc(C)n(-c3ccc(F)cc3)c2C)cc1OC	86	90*	6	80	40	.
Oc1ccc(Br)cc1/C=N/N1CCCCC1	101	52*	5	98	-18	1.2
O=C(NCCN1CCOCC1)c1ccc([N+](=O)[O-])cc1[N+](=O)[O-]	85	71*	3	96	.	0.018
N#Cc1ccsc1NC(=O)c1cnccn1	95	-2	3	92	.	1.3
Cc1ccc2nc3sc(C(=O)NCc4ccco4)c(N)c3cc2c1	66	0	-1	52	-6	.
COc1ccc(C(=O)Nc2ccc(N3CCCC3)cc2)cc1	83	92*	5	92	-197	-0.99
CC(C)On1c(SCC(=O)N(C)C)nc2ccccc2c1=O	.	.	8	.	.	0.068
Cc1sc2nc(CSc3ccccc3)nc(N3CCN(C)CC3)c2c1C	62	98*	-1	59	23	0.022
COc1ccc(CC/C(C)=N\NC(N)=O)cc1	108	-6	2	93	25	1.4
COC(=O)c1ccc(OC(C)C(=O)c2ccc(C)cc2)cc1 (stereo unspecified)	88	-10	-2	85	-20	.
O=C(CCCN1C(=O)/C(=C\c2ccccc2)SC1=S)Nc1ccc(O)cc1	.	39	2	.	.	-1.2
CC(C)c1ccc(-c2c(C#N)c(N)nc(SCC(=O)N3CCCCC3)c2C#N)cc1	87	-4	5	90	.	1.6
CN1CCN(S(=O)(=O)c2ccc(Sc3nnnn3-c3ccccc3)c([N+](=O)[O-])c2)CC1	3.2*	100*	11	5.4*	17	0.46
COc1ccc(NC(=O)CCNS(=O)(=O)c2ccc(Br)s2)cc1	93	11	-9	85	7	.
Nc1c(-c2ccccc2)c(CSc2nc3ccccc3[nH]2)nn1-c1ccc(Cl)cc1	49	97*	1	62	-41	-0.63
CCc1[nH]nc2c1C(c1ccc(Br)s1)C(C#N)=C(N)O2 (stereo unspecified)	33	100*	1	34	-34	-4.2*
CCOC(=O)c1c(C)nc2sc(C(N)=O)c(N)c2c1-c1ccc(OC)cc1	110	94*	2	106	-7	0.012
Cc1sc(NC(=O)c2ccco2)c(C(c2cccnc2)N2CCN(C)CC2)c1C (stereo unspecified)	96	9	0	89	-5	.
O=c1c(-c2ccc(Br)cc2)coc2c(CN3CCOCC3)c(O)ccc12	85	100*	8	81	27	.
CCc1ccc(OCCOCC(O)CN2CCN(Cc3ccc(Cl)cc3)CC2)cc1 (stereo unspecified)	8	96*	-3	6	-85	-1.5
CSc1ccc(/C=C/C(=O)Nc2ccccc2)cc1	.	1	-11	.	50	0.38
O=C(CN(Cc1cccs1)C(=O)CCC(=O)Nc1ccccn1)NCc1ccccc1	.	-2	3	.	.	-0.0079
O=C(Cc1nc2ccccc2[nH]1)c1ccc(Br)cc1	.	96*	-7	.	.	.
SMILES	PTEN del growth	L major viab	p97 ATPase inh	HCT116 bCat-KO	INS promoter inh	ROMK primary
S=c1[nH]nc(-c2cccnc2)n1C1CCCCC1	101	53*	1	98	11	1.6
Cc1ccc(NC(=O)CCN2CCN(C/C=C/c3ccccc3)CC2)cc1	78	94*	0	86	-14	.
CC1(C)Cc2c(C#N)c(N3CCN(C(=O)c4ccco4)CC3)nc(Cc3ccccc3)c2CO1	1.0*	90*	1	1.5*	14	-1.3
COc1ccccc1NS(=O)(=O)c1cccc(NC(=O)Nc2cccc(Cl)c2)c1	6	100*	5	3.9*	10	-0.29
Cc1[nH]c2ccccc2c1C(c1ccncc1)N1CCCCC1 (stereo unspecified)	.	41	5	.	.	0.07
COc1ccc(/C(C)=N\NC(=O)c2ccc3c(c2)OCO3)cc1OC	.	2	-5	.	40	0.34
CCCCNC(=S)N(Cc1c(C)noc1C)c1ccccc1	77	-4	-9	89	6	.
COC(=O)c1cc2c(cc1N)OCCO2	.	-5	0	.	.	0.91
O=C(COc1ccc(S(=O)(=O)N2CCc3ccccc32)cc1Cl)NCc1ccccn1	84	1	-5	91	-5	-0.45
O=C(COC(=O)c1cc(Br)ccc1Cl)NC(=O)NCc1ccccc1	95	10	2	94	19	0.051
CCC(=O)Nc1cccc(-n2nnnc2SCC(=O)N2CCCCC2)c1	.	-3	5	.	5	-0.1
